Reference: PubChem BioAssay (EPA / NIEHS)
Calls of active or inactive are those of the source. The calls were made as follows: active = hit-call score of the fitted dose curve at least 0.9, where 1 is the maximum; inactive = score below 0.9.

Test: ATG_NRF2_ARE_CIS: Attagene CIS-FACTORIAL HepG2 Assay for human Nuclear Factor Erythroid 2 Related Factor 2 (NFR2) response to Antioxidant Response Elements (ARE) (AID 2282992);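 as to AC50: reporter mRNA level measured by RT-PCR and capillary electrophoresis fluorescence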
Settings: HepG2 Attagene ARE/NRF2 reporter, transcription factor activity; actives raise or lower the signal
How it was run: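 HepG2 cells transiently transfected with multiplexed cis-regulated reporter transcription units measure endogenous transcription factor activity. Reporter mRNA at 24 h is quantified by RT-PCR, fluorescent labelling and capillary electrophoresis, with bidirectional fitting relative to DMSO.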

SMILES	outcome	AC50
C=CC(C)C#N (centres undefined)	inactive	–
CCCCC(CC)COC(=O)c1ccc(O)cc1 (centres undefined)	inactive	–
CCOC(=O)[C@@H](C)Oc1ccc(Oc2nc3ccc(Cl)cc3o2)cc1	–	39.9 µM (active)
CC(C)(C)OC(=O)c1ccc(O)cc1	–	35 µM (active)
COc1cc(Cl)c(OC)cc1N	inactive	–
CN(C)CCOc1ccc(/C(=C(/CCCl)c2ccccc2)c2ccccc2)cc1	–	2.47 µM (active)
O=[N+]([O-])c1ccc(O)cc1C(F)(F)F	–	52.8 µM (active)
CCOC(=O)CC(C)O (centres undefined)	inactive	–
COC(=O)c1ccc(OC)cc1	inactive	–
CCC(Cl)C(Cl)C(Cl)CC(Cl)C(Cl)C(C)Cl (centres undefined)	–	43.4 µM (active)
COC(C)(C)CC(C)=O	inactive	–
CC(=O)O[C@H]1C[C@@H]2CC[C@@]1(C)C2(C)C	inactive	–
O=C(Nc1ccc2c(c1)Cc1ccccc1-2)C(F)(F)F	–	24.8 µM (active)
CC(=O)O[C@@H]1C[C@@H]2CC[C@@]1(C)C2(C)C	inactive	–
NCC1CCCC(CN)C1 (centres undefined)	inactive	–
CCCCCCCCSCCO	–	186 µM (active)
CCCCCCC(O)CCCCCCCCCCC(=O)O (centres undefined)	–	27.3 µM (active)
CC1C2CC(CC2C2CCCC(O)C2)C1(C)C (centres undefined)	inactive	–
CCCCCCCCCCCC(=O)OC[C@@H](O)[C@H]1OC[C@H](O)[C@H]1O	inactive	–
CCc1cc(C(C)(C)C)c(O)c(C(C)(C)C)c1	–	52.6 µM (active)
C=CC(C)(O)CCC=C(C)C (centres undefined)	inactive	–
CCOC(=O)CN	inactive	–
CCC1(c2ccccc2)C(=O)NCNC1=O	inactive	–
CCc1cc(Cc2cc(CC)cc(C(C)(C)C)c2O)c(O)c(C(C)(C)C)c1	–	7.08 µM (active)
